The test has as its system P. falciparum stage V gametocytes. Details: BacTiter-Glo ATP luminescence viability of purified stage V gametocytes in 384-well plates, per cent inhibition versus DMSO. Particulars: 48 h, 5 µM; inhibitor.

Among all 13,000 compounds or so, about 3,200 (25%) showed an effect of 50% or more. The list shows a part of the results.

Results on 35 compounds are retold here after article PMC4552634, “A New Set of Chemical Starting Points with Plasmodium falciparum Transmission-Blocking Potential for Antimalarial Drug Discovery” (PLoS ONE, 2015).

Usually % Inhibition stands for the change of the read-out against control, counted positive when it falls. In the case of `O=C(/C=C/c1ccccc1F)NC1CCC(CCN2CCc3ccc(-c4cccnc4)cc3CC2)CC1` (stereo not drawn) [TCMDC-140229], the “% Inhibition” value came out at -63.4%.
In the case of `Cc1ccc(C(=O)N2CCN(Cc3nccs3)CC2)cc1` [TCMDC-140738] it was 3.888%; in that of `COc1cc2nc(N3CCC(CNC(=O)c4ccc(-c5ccc(C#N)cc5)cc4)CC3)nc(N)c2cc1OC` [TCMDC-138713], 15.4%; in that of `Cc1cccc(C(=O)Nc2ccnc(N3CCC(N(C)Cc4cccc(C#N)c4)CC3)c2)c1` [TCMDC-134973], -4.566%.
On to `CN1CCN(c2cc(NC(=O)Nc3ccc(-c4ccncc4)c(Cl)c3)ccc2Br)CC1` [TCMDC-139221], for which the “% Inhibition” value is 36.17%.
In the case of `C=CCc1cccc(CN2CCC(c3cc(=O)[nH]c(-c4ccccn4)n3)CC2)c1O` [TCMDC-124851] it was 46.78%; in that of `COCCNCC(O)Cn1c2ccc(Cl)cc2c2cc(Cl)ccc21` (stereo not drawn) [TCMDC-123535], 54.28%; in that of `O=S(=O)(NCCN1CCCC1)c1cccc(-c2ccccc2CNC2Cc3ccccc3C2)c1` [TCMDC-132212], 102.4%.
Next, `COCCNCc1cccc(-c2ccc3nccc(Nc4cc(O)ccc4C)c3c2)c1` [TCMDC-138480]: 40.94%; `CCCCN(CCCC)C(=Nc1cccc(Cl)c1Cl)Nc1ccc(C#N)cc1O` [TCMDC-140226]: -14.17%.
In the case of `Cc1cc(NCCC(=O)Nc2ccccc2)nc(NCCc2ccc(F)cc2)n1` [TCMDC-134783] it was 44.82%; in that of `Cc1cc(C)cc(OCC(O)CN(CCN2CCOCC2)C(=O)Nc2ccc(Br)cc2)c1` (centres unmarked) [TCMDC-141491], 2.41%; in that of `COc1ccc(CN2CCC(N3CC(c4ccccc4)(c4ccccc4)OCC3=O)C2)c(O)c1` (stereo not drawn) [TCMDC-136339], -23.12%.
As for `O=C(/C=C/c1ccc(Cl)c(Cl)c1)NCCCCCN1CCCN(C(=O)Nc2ccc(F)c(Cl)c2)CC1` [TCMDC-135755], the “% Inhibition” value is listed as -45.85%.
Next, `CCc1ccc(C(=O)Nc2cccc(CN3CCCN(Cc4ccc(O)cc4)CC3)c2)cc1` [TCMDC-141884]: 21.35%; `COc1cc(NC(=O)/C=C/c2cc(F)cc(F)c2F)cc(OCCN2CCC3(CC2)OCCO3)c1` [TCMDC-140933]: -20.54%; `CCC1(CC)N=C(N)N=C(N)N1OCc1ccc(Cl)c(Cl)c1` [TCMDC-131656]: 33.88%.
In the case of `COc1cc(CCNc2nc(NCc3cccc4ccccc34)nc(N3CCC(N)CC3)n2)ccc1O` [TCMDC-133444] it was -7.002%; in that of `Cc1cc(NCCC(=O)NCc2cccc(F)c2)nc(Nc2ccccc2)n1` [TCMDC-134730], 9.488%; in that of `COc1cc2c(cc1C(F)(F)F)N(C(=O)Nc1cc(OC(F)(F)F)cc(-c3cccnc3)c1)CC2` [TCMDC-139046], -1.066%.
Next, `CC1(C)N=C(N)N=C(N)N1OCCCc1ccccc1` [TCMDC-131689]: 3.846%; `CCN(CC)CCN(Cc1ccc(-c2ccc(C(F)(F)F)cc2)cc1)C(=O)Cn1c(CCc2cccc(F)c2F)nc(=O)c2cc(C)ccc21` [TCMDC-141014]: 48.99%.
On to `CC(C)C(C)(C#N)NC(=O)CSc1nc2ccc([N+](=O)[O-])cc2s1` (stereo not drawn) [TCMDC-123610], for which the “% Inhibition” value worked out at 79.56%.
Next, `CCOc1cc(C(=O)NCCCN2CCN(c3cccc(Cl)c3)CC2)ccc1-c1nc2cc(Cl)c(F)cc2[nH]1` [TCMDC-140097]: -13.16%; `O=C(Nc1ccc(C(F)(F)F)cc1)N[C@H]1CCN(CCCCCNC(=O)C2CC2c2ccc(Cl)c(Cl)c2)C1` (stereo partly drawn) [TCMDC-136272]: 93.26%.
Next, `COC[C@H]1CCCN1Cc1ccc(-c2ccc(-c3nc4ccccc4[nH]3)s2)cc1` [TCMDC-136785]: -1.728%; `O=C(Nc1ccncc1)c1cn(-c2ccccc2)nc1-c1cccs1` [TCMDC-125605]: -55.62%.
Next, `C[C@H](Cc1ccc(S(=O)(=O)c2ccc(C[C@@H](C)NC[C@H](O)c3cccc(Cl)c3)cc2)cc1)NC[C@H](O)c1cccc(Cl)c1` [TCMDC-131561]: 74.46%.
For the compound `COc1cc(NC(=O)/C=C/c2cc(F)cc(F)c2F)cc(OCCN2CCCCC2)c1` [TCMDC-140932], the “% Inhibition” value was -50.87%.
In the case of `O=C(/C=C/c1ccc(Cl)c(Cl)c1)NCCCCCN1CCC(CCNC(=O)Cc2ccc(Cl)cc2)CC1` [TCMDC-140001] it was 60.19%; in that of `S=C(NCCc1ccc(Cl)cc1)N1CCC(CN2CCC(c3c[nH]c4ccccc34)CC2)CC1` [TCMDC-140193], 39.79%; in that of `COc1ccc2nc(C)cc(NN=Cc3ccccc3F)c2c1` [TCMDC-142083], 38.04%.
`Nc1nc2ccc(CN(C=O)c3ccc(C(=O)N[C@@H](CCC(=O)O)C(=O)O)cc3)cc2c(=O)[nH]1` [TCMDC-132048]: the “% Inhibition” value was 3.734%.
Next, `Nc1nc(N)c2c(Cl)c(CNc3cccc(C(=O)O)c3)ccc2n1` [TCMDC-138268]: -3.552%.
Next, `CC(C)N1CCN(c2ccc(OCCCN3CCN(c4cccc(Cl)c4Cl)CC3)c(C(F)(F)F)c2)CC1` [TCMDC-136647]: -2.358%.
